An excerpt weighted towards active compounds, which were near 11% of everything screened.
NPR1 antag: blocks ANP-stimulated signaling of human Npr1 receptor; 76,000 compounds, 1.6% hits; P16066; Potency, µM (highest dose often 46.3 µM), usual class: inhibitors; HEK293 hNpr1 GloSensor cGMP, ANP-stimulated luminescence; calls by dose curve; note: nearly all actives have a fitted effect of over 60% in size
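HEK293 cells stably expressing human Npr1 and cGMP GloSensor pGS-40F, loaded 2 h with 2% GloSensor reagent, given compound 30 min at room temperature. Luminescence read before and 20 min after 0.1 nM hNppA.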
Luciferase inh: blocks purified firefly luciferase enzyme activity; P08659; purified P. pyralis luciferase, luminescence, biochemical; Potency, µM (titrated, usually from 115 µM), most hits filed as inhibitors; 76,000 compounds, 2.5% hits; AID 1347043; note: nearly all actives have a fitted effect of over 65% in size
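Cell-free enzyme assay, 10nM P. pyralis luciferase, luciferin and ATP each at 10uM. Inhibition profiled over a 6-point titration, read as luminescence.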
3T3 cytotox: cytotoxic compounds in NIH 3T3 cells | NIH 3T3 viability, CellTiter-Glo ATP luminescence, 48-72 h | Potency, µM (series often up to 96.7 µM), usual class: inhibitors | 94,000 compounds, 4.3% hits | AID 1345082; note: nearly all actives have a fitted effect of over 55% in size
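Viability of NIH 3T3 cells after 48 or 72 hr compound treatment at 37 °C was assessed by CellTiter-Glo, with luminescence imaged following a 10 min room-temperature step.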
HEK cytotox: kills HEK 293 cells | 94,000 compounds, 6.6% hits | HEK 293 viability, ATP luminescence (CellTiter-Glo), 48-72 h | Potency, µM (titrated, usually from 115 µM), actives largely listed as inhibitors | AID 1345083; note: nearly all actives have a fitted effect of over 60% in size
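250 HEK 293 cells/well; compound by pintool; incubated 48 or 72 hr at 37 degree Celsius; CellTiter-Glo added, 10 min RT, luminescence imaged.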
Hits are given with their value; n = inactive; u = inconclusive; x = no result shown. Unless noted, calls come from the whole dose curve; as a rule, active = well fitted curve in the direction sought with a large enough effect; inconclusive = small, poorly fitted or top-dose-only effect, or another doubt; inactive = no such curve, though single readings can be large; an effect the other way counts as inactive or inconclusive.

SMILES	NPR1 antag	Luciferase inh	3T3 cytotox	HEK cytotox
Cc1ccc(NC(=O)Cn2ccn3nc4c(c3c2=O)CCCCC4)cc1C	u	n	n	39.8µM
CCCNC(=O)[C@@H]1Cc2cn(Cc3ccncc3)c3cccc(c23)[C@H](CC(C)C)N1	u	n	25µM	32µM
Cn1nccc1C(=O)N1CCC(Oc2ccc(-c3noc(-c4ccccc4)n3)cc2)C1 (stereo not drawn)	x	x	u	22µM
Cn1c(-c2nc(-c3cn4ccccc4n3)no2)cc(=O)n(C)c1=O	n	n	n	n
CC(C)Oc1ccc(-c2noc(-c3ncn4c3COC(c3ccc(F)cc3)C4)n2)cc1 (stereo not drawn)	n	n	n	n
Cc1cc(OC2CN(Cc3ccc(C#N)cc3)C2)ccc1F	u	n	u	u
Cc1nc2scc(CC(=O)NCC(C)C)n2c(=O)c1-c1cc(C)n(-c2ccc(C(C)C)cc2)n1	n	u	u	79.4µM
O=C(NCc1cccc(Cl)c1)c1noc(-c2ccc3c(c2)OCO3)n1	n	u	u	40µM
O=C1NC2(CCCN(Cc3ccccc3C(F)(F)F)C2)Oc2ccccc21 (stereo not drawn)	n	n	u	45µM
CC(=O)N1CCC2(C1)OC(=O)Nc1ccccc12 (stereo not drawn)	n	n	n	n
O=C(Cc1cccnc1)N1CC(F)(F)C[C@H]1c1nc(C2CC2)no1	n	n	n	n
Cc1cc(C)cc(-c2ccc(CN3CCCC3C(=O)NCc3ccc4c(c3)OCO4)cc2)c1 (stereo not drawn)	x	x	35µM	50µM
O=c1n(-c2ccc([N+](=O)[O-])cc2)nc2n1CCN(Cc1ccc(OC(F)(F)F)cc1)C2	17.8µM	n	u	35.5µM
F[C@@H]1CN(C2CCOCC2)C[C@@H]1OCc1nc2ccccc2o1	n	n	n	n
c1ccc2c(c1)CCN2C1CN(Cc2ccsc2)C1	n	n	u	u
COc1cc(OC)cc(C(=O)NC2CCCN(c3cc(-c4ccccc4)[nH]n3)C2)c1 (stereo not drawn)	n	25.1µM	u	39.8µM
COc1cccc(NC(=O)Nc2cccc(-c3ccc(N4CCOCC4)nn3)c2)c1	u	1µM	u	u
COc1ccc(N2CCN(c3nc(C(=O)NCc4ccc(F)cc4F)cs3)CC2)cc1	u	n	u	35µM
CS(=O)(=O)N[C@@H]1[C@@H](NC(=O)CCn2nnc3ccccc32)[C@H]2CCO[C@H]21	n	n	n	n
COc1cccc(N2CCN(C(=O)c3noc(-c4ccc(C)cc4)n3)CC2)c1	n	20µM	n	u
COCCNC(=O)[C@@H]1C[C@@H](O)CN1C1CCN(C(=O)c2cccc(C)c2)CC1	n	n	n	n
Cc1nc(C)c(C(=O)N2CC(Oc3ccccc3-c3nc(C4CC4)no3)C2)s1	n	n	u	89µM
CC1(COCC2CC2)COc2ccc(C(=O)Nc3ccccc3)cc2N1 (stereo not drawn)	n	22µM	u	u
O=C(Nc1ccc(F)cc1)C1CCCN(Cc2cccc(-c3cccs3)c2)C1 (stereo not drawn)	x	x	u	39.8µM
Cn1cc(CN2C[C@@H]3OCC(=O)N[C@@H]3C2)c2ccccc21	n	n	112µM	u
SMILES	NPR1 antag	Luciferase inh	3T3 cytotox	HEK cytotox
CCOc1ccccc1CNC(=O)C1CCN(c2cc(C(F)(F)F)nc(C)n2)CC1	n	n	u	u
CC(=O)N1CCC(Cc2noc(-c3ccc(F)cc3)n2)C1 (stereo not drawn)	n	n	n	n
O=C(c1cc2ccccc2[nH]1)N1CCC2(CC1)CN(c1ncccn1)CC2CO (stereo not drawn)	n	n	u	79µM
O=C(NC1CCCCC1)N1CCC(c2noc(-c3ccccn3)n2)C1 (stereo not drawn)	n	n	n	n
CCC(CC)C(=O)N1CCC2(CC1)CC(N(Cc1ccc(F)cc1)C1CC1)CCO2 (stereo not drawn)	n	n	u	40µM
O=C(c1cccs1)N1CCCn2cc(-c3ccc4c(c3)OCO4)nc21	n	39.8µM	n	u
CCNC(=O)N1CC(C(=O)NCc2ccccc2)CC(c2ccc(F)c(C)c2)C1 (stereo not drawn)	u	n	u	u
Cc1ccoc1C(=O)N1C[C@@H](COCC2CC2)[C@H](c2ccccn2)C1	n	n	n	u
O=C(CCc1ccsc1)N1CCc2ncnc(NC3CCC3)c2CC1	n	n	n	u
COc1ccc(CN2CC(c3nc(Cc4cccnc4)no3)C2)c(OC)c1	u	n	16µM	u
O=C(N1CCCC(n2cc(-c3nc(C4CC4)no3)nn2)C1)C1(c2ccccc2)CC1 (stereo not drawn)	u	n	u	u
CC1(COCC2CC2)COc2ccc(C(=O)NCc3ccccc3)cc2N1 (stereo not drawn)	n	n	u	u
Cc1cccc(CC(=O)N2C[C@@H](CO)[C@H](c3ccncc3)C2)c1	n	n	n	n
CCc1noc(-c2ccn3c(CNC(=O)c4ccc(C)c(F)c4)nnc3c2)n1	n	n	n	n
CC(C)C[C@@H]1N[C@H](C(=O)NCCN(C)C)Cc2cn(Cc3ccncc3)c3cccc1c23	n	n	28µM	40µM
CC(C)CNC(=O)N1CCCCCCNC(=O)[C@@H]2C[C@@H](c3nc(-c4cccnc4)no3)C[C@@H]21	n	n	n	n
Cc1ccc(CNC(=O)C2CCN(c3cnc4nccnc4c3)CC2)o1	n	n	n	n
CNC(=O)c1cc2cc(-c3c(C)noc3C)nc(-c3ccccc3C)c2o1	n	n	11µM	u
O=C(Nc1cccc(C(F)(F)F)c1)N[C@H]1[C@H](O)[C@@H](Oc2ccccc2)[C@@H]2OC[C@H]1O2	n	n	79.4µM	u
Cc1ccc(C(=O)N2CCCC2c2nc(CCOCC3CCOCC3)no2)s1 (stereo not drawn)	n	n	n	n
Cn1ccc(C(=O)N2CCCC(CCc3ccccc3C(F)(F)F)C2)n1 (stereo not drawn)	n	n	u	31.6µM
COc1ccc(NC(=O)C2(C)CCCc3cnc(NCc4ccccc4)nc32)cn1 (stereo not drawn)	n	n	u	u
Cc1cnc(CN(C)Cc2cn(-c3ccccc3)nn2)[nH]1	n	n	n	n
CCCCN(C)C(=O)c1csc(N2CCN(c3ccccc3)CC2)n1	u	n	u	35µM
F[C@@H]1CN(CC2CC2)C[C@@H]1OCc1nc2ccccc2o1	n	35µM	n	n
SMILES	NPR1 antag	Luciferase inh	3T3 cytotox	HEK cytotox
Cc1noc(C)c1[S+](=O)([O-])N1CCCC(C(=O)N2CCC(N3Cc4cccn4C3=O)CC2)C1 (stereo not drawn)	x	x	n	n
O=C1CC2(CCN(C(=O)c3cnn4ccccc34)CC2)CN1Cc1ccccc1	n	n	n	u
COC1CCOC2(CCN(S(=O)(=O)c3ccc(F)cc3)CC2)C1 (stereo not drawn)	n	n	n	n
O=C1CO[C@H]2CN(c3nccc(C(F)(F)F)n3)C[C@H]2N1Cc1ccc(F)cc1	n	n	u	100µM
COc1cc(OCc2ccccc2)ccc1CN1CC[C@@]2(O)CCNC[C@H]2C1	n	n	20µM	22µM
Cc1cccc(C(=O)N2C[C@@H]3CCCN4CCC[C@@H]([C@H]34)[C@H]2CCCC(=O)NCC2CC2)c1	n	n	n	n
O=C(NCc1nnc2n1C(C(=O)O)CC2)c1ccc(F)cc1 (stereo not drawn)	x	x	n	n
O=C(Cc1ccccc1)N1C[C@@H](CO)[C@@H]2Oc3ccc(Cl)cc3[C@@H]21	x	x	u	79.4µM

Source: PubChem BioAssay (National Center for Advancing Translational Sciences (NCATS))
